# Active and inactive are the calls of the source.
# How the values were obtained:
# [1] = small molecules captured by biotinylated probe aFSTL3 – biochemical, small-molecule microarray, fluorescence 635/667, stem cell growth factor project, primary screen (AID 1064); details: higher = more signal;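 also: measures binding of the biotinylated anti-FSTL3 antibody to printed compounds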
# [2] = binders from COS7 lysate, DM2A8 probe, primary screen, torsin A project, cell lysate, small-molecule microarray, fluorescence 635/667 (AID 1065); details: higher = more signal, COS7 lysate expressing mutant human TOR1A
# [3] = small molecules captured by biotinylated probe aFGF2 – biochemical, small-molecule microarray, fluorescence 635/667, stem cell growth factor project, primary screen (AID 1067); details: higher = more signal;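 also: measures binding of biotinylated aFGF2 protein to printed compounds on slides; z-score merges feature fluorescence and signal-to-noise across triplicate slides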
# [4] = small molecules captured by biotinylated probe aFGF10 – biochemical, small-molecule microarray, fluorescence 635/667, stem cell growth factor project, primary screen (AID 1071); details: higher = more signal;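 also: score merges 667 nm spot intensity and signal to noise from triplicate slides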
# [5] = target: Neurogenic locus notch homolog protein 2 (Homo sapiens) (UniProt Q04721); assay: small molecules binding Notch2 protein – biochemical, small-molecule microarray, 635 nm fluorescence, stem cell growth factors, primary screen (AID 1073); details: higher = more signal
# Neurogenic locus notch homolog protein 2 (Homo sapiens), sequence (Q04721 whole entry, looked up, canonical isoform): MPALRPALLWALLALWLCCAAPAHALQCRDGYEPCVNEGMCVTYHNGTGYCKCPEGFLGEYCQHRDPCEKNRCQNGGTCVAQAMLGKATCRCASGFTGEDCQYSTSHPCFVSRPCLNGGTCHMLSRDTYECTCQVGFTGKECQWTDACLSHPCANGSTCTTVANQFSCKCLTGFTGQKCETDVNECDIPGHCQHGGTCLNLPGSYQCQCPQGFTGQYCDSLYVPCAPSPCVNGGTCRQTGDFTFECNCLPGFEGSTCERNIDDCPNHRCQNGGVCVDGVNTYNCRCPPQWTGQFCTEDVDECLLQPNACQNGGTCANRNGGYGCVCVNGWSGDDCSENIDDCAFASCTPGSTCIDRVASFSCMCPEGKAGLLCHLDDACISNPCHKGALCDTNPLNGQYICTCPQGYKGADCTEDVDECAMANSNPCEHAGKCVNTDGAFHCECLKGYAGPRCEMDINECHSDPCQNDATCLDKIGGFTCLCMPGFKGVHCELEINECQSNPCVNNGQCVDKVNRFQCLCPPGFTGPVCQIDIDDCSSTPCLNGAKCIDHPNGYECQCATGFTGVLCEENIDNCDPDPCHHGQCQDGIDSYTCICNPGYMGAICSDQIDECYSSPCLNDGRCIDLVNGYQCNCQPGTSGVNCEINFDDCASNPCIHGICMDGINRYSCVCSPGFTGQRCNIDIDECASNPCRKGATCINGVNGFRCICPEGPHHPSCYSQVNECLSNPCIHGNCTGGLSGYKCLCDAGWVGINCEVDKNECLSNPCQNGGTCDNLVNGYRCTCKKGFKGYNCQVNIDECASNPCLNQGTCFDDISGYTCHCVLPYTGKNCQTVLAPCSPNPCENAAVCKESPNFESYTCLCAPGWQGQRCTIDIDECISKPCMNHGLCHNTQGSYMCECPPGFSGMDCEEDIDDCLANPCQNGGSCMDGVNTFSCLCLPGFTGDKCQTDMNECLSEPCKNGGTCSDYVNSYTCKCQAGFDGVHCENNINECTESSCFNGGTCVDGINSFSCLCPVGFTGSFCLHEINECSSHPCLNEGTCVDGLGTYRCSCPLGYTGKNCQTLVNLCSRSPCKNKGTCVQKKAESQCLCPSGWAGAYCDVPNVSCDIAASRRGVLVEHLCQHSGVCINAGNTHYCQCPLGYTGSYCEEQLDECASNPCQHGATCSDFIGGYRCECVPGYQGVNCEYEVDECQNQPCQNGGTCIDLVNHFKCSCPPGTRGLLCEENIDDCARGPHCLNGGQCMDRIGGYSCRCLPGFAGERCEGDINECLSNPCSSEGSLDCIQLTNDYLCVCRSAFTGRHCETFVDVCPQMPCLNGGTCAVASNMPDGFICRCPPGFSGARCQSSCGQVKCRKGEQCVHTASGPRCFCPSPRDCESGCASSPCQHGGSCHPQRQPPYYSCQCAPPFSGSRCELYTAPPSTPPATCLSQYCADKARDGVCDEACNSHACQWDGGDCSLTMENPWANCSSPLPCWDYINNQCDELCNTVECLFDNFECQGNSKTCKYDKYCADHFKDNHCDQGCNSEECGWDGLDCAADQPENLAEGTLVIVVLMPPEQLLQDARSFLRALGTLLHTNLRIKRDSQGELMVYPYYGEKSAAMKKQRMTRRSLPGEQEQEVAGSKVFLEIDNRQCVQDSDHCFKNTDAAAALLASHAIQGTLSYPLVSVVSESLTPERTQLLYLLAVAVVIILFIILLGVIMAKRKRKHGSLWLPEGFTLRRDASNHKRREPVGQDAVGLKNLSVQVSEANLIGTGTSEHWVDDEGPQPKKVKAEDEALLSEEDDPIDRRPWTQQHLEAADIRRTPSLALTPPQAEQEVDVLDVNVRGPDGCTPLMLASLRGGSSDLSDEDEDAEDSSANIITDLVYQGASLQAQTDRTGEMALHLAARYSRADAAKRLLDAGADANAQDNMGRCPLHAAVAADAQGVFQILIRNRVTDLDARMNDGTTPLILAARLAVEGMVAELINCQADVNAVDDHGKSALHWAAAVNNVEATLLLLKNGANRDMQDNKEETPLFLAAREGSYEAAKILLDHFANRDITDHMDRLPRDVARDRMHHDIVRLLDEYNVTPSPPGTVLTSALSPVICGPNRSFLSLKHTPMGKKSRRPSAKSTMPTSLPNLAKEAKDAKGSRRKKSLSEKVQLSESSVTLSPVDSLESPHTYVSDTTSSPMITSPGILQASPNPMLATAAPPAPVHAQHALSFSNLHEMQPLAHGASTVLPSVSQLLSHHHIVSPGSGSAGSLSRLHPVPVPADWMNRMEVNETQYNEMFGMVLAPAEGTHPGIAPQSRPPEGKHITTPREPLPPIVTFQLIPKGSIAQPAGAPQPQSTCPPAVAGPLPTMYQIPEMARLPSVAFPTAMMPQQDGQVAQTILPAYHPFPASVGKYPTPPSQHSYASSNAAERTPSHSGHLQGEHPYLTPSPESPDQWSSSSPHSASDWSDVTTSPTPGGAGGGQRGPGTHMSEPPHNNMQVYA
# [6] = target: Pro-neuregulin-1, membrane-bound isoform (Homo sapiens) (UniProt Q02297); assay: small molecules binding neuregulin-1 protein – biochemical, small-molecule microarray, fluorescence 635/667, psychiatric disease protein project, primary screen (AID 1075); details: NRG1 binding, 635 nm fluorescence, higher = more signal;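 also: score combines 667 nm spot fluorescence with signal to noise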
# Pro-neuregulin-1, membrane-bound isoform (Homo sapiens), sequence (Q02297 whole entry, looked up, the tested form may be a part, canonical isoform): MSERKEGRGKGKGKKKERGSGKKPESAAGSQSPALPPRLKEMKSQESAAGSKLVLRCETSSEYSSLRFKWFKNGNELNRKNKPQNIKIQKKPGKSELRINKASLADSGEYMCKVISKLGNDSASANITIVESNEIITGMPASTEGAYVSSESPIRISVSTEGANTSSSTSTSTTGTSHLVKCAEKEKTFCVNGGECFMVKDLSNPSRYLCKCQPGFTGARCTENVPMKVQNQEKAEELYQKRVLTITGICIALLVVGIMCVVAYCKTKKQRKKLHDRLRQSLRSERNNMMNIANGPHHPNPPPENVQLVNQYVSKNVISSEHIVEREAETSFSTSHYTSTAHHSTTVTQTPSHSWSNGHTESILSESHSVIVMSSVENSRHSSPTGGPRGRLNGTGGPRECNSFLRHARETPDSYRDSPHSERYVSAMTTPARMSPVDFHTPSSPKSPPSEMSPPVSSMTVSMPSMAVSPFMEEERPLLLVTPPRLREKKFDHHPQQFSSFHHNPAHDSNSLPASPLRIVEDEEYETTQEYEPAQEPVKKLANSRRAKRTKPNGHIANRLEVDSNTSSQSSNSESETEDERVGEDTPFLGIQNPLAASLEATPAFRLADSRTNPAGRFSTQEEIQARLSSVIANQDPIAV
# [7] = system: Neuregulin-1 EGF-like domain; assay: small molecules binding NRG1 EGF domain – biochemical, small-molecule microarray, 635 nm fluorescence, primary screen (AID 1081); details: higher = more signal;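 also: binding of the protein to compounds printed on small-molecule microarray slides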
# [8] = FRG1 expression reporter modulators in myotubes – cell-based, C2C12 myotubes, firefly/Renilla luciferase, luminescence, FRG1 inhibition for FSHD, primary screen (AID 1084); details: FRG1 promoter luciferase, higher = more signal, called active from +8 up or from −8 down
# [9] = small molecules captured by biotinylated probe aFST – biochemical, small-molecule microarray, fluorescence 635/667, stem cell growth factor project, primary screen (AID 1086); details: higher = more signal;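 also: score merges 667 nm fluorescence with signal-to-noise of each printed compound spot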
# [10] = binders of probe aHhip on microarray, primary screen, stem cell growth factor project, biochemical, small-molecule microarray, fluorescence 635/667 (AID 1087); details: higher = more signal;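 also: score merges spot fluorescence at 667nm with spot signal to noise ratio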
# [11] = system: PRMT1 (protein arginine N-methyltransferase 1); assay: small molecules binding arginine methyltransferase PRMT1 – biochemical, small-molecule microarray, 635 nm fluorescence, primary screen (AID 1088); details: higher = more signal;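 also: binding of Prmt1 protein to compounds spotted on small-molecule microarray slides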
# [12] = growth effects on S. cerevisiae YJM789 – YJM789 clinical isolate, OD600, 24 h, basal, primary screen (AID 1089); details: higher = more signal, called active from +8 up or from −8 down;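 also: growth of clinical yeast isolate S. cerevisiae YJM 789 seeded 1000 cells per well; test concentration not given here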
# [13] = S. pombe growth modifiers, basal conditions – strain 972, OD600, 24 h, no modulator, primary screen (AID 1090);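 also: basal condition with compound alone and no growth modifier present; test concentration not given here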; details: S. pombe 972 growth, higher = more signal, called active from +8 up or from −8 down
# [14] = budding yeast growth modifiers under rapamycin – strain BY4716, OD600, 96 h, primary screen (AID 1091); also: test concentration not given here; details: S. cerevisiae BY4716 + rapamycin, higher = more signal, called active from +8 up or from −8 down
# [15] = target: Torsin-1A-interacting protein 2 (Homo sapiens) (UniProt Q8NFQ8); assay: small molecules binding lysate-expressed LULL1 – cell lysate, human LULL1 lysate, 635/667 nm fluorescence, primary screen (AID 1092); details: small-molecule microarray, hLULL1 lysate binding, 635 nm fluorescence; higher = more signal;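 also: probe is lysate of COS7 cells overexpressing human LULL1; score merges per-feature 667 nm fluorescence with signal-to-noise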
# Torsin-1A-interacting protein 2 (Homo sapiens), sequence (Q8NFQ8 whole entry, looked up): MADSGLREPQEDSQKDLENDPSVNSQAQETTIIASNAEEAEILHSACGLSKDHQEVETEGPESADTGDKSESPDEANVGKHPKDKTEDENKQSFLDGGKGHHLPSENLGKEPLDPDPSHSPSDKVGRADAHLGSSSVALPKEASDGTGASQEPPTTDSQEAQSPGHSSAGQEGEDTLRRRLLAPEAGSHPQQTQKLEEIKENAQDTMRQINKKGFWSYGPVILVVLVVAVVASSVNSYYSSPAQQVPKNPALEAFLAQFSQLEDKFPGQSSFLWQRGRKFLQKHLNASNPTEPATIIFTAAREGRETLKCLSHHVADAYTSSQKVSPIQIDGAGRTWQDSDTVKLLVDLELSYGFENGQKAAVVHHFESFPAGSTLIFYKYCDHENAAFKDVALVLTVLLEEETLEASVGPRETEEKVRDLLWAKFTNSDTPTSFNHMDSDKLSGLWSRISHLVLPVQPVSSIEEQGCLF
# [16] = optical density change of DRC41 E. coli – strain DRC41, OD650, 24 h, E. coli filamentation project, primary screen (AID 1093);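 also: MC1000 strain lacking acrAB efflux and sulA so SOS filamentation is blocked; test concentration not given here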; details: E. coli DRC41 growth, higher = more signal, called active from +8 up or from −8 down
# [17] = probe aLefty2 binding to arrayed compounds – biochemical, biotinylated probe, 635/667 nm fluorescence, primary screen (AID 1094); details: small-molecule microarray, higher = more signal;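 also: score merges spot fluorescence near 667 nm with spot signal-to-noise ratio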
# [18] = system: Noggin (protein binding on small-molecule microarray); assay: small molecules binding Noggin protein – biochemical, 635/667 nm fluorescence, primary screen (AID 1095); details: 635 nm fluorescence, higher = more signal;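 also: score merges 667 nm feature fluorescence with signal to noise over triplicate slides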
# [19] = target: Neurogenic locus notch homolog protein 3 (Homo sapiens) (UniProt Q9UM47); assay: small molecules binding NOTCH3 protein – biochemical, 635/667 nm fluorescence, primary screen (AID 1096); details: small-molecule microarray, 635 nm fluorescence, higher = more signal
# [20] = probe aEGFR binding to arrayed compounds – biochemical, biotinylated probe, 635/667 nm fluorescence, primary screen (AID 1097); details: small-molecule microarray, higher = more signal;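 also: probe is a biotinylated anti-EGFR antibody binding compounds printed on slides; score combines fluorescence near 667 nm and signal to noise of each spot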
SMILES,composite z-score [1],composite z-score [2],composite z-score [3],composite z-score [4],composite z-score [5],composite z-score [6],composite z-score [7],z-score [8],composite z-score [9],composite z-score [10],composite z-score [11],z-score [12],z-score [13],z-score [14],composite z-score [15],z-score [16],composite z-score [17],composite z-score [18],composite z-score [19],composite z-score [20]
COc1ccc([C@H]2C[C@H]3C(Br)=C[C@@]2(CO)C(=O)[C@]32CO2)cc1,-0.035,-0.512,-0.0563,0.0327,0.269,-0.202,-0.333,1.26 (inactive),0.0716,-0.175,-0.855,-0.658 (inactive),-3.35 (inactive),0.241 (inactive),-0.274,-0.687 (inactive),0.0395,-0.472,-0.534,-0.0799
COc1cc2c(cc1O)C(c1cccs1)N(Cc1ccc([N+](=O)[O-])o1)CC2 (stereo not given),-0.116,1.85,-0.0265,0.724,0.881,1.54,0.387,-1.63 (inactive),0.583,-0.0994,0.298,-2.77 (inactive),-4.47 (inactive),-2.27 (inactive),1.02,-0.73 (inactive),0.156,-0.419,0.32,-0.0859
O=C1C2C=CC(C(O)C=Cc3ccc([N+](=O)[O-])cc3)N(n3cnnc3)C2C(=O)N1Cc1ccccc1 (stereo not given),0.246,1.31,0.0575,0.375,1.27,1.77,1.19,0.422 (inactive),1.09,-0.226,0.934,-0.785 (inactive),-3.83 (inactive),-0.0166 (inactive),1.92,-0.0783 (inactive),0.292,-0.0663,0.989,-0.0703
COC(=O)[C@@]1(Cc2ccc(OC)cc2)[C@H]2c3cc(C(=O)N4CCCC4)n(CCc4ccc(O)c(O)c4)c3C[C@H]2CN1C(=O)c1ccccc1,1.65,0.269,0.0215,0.0359,1.33,2.26,1.11,2.61 (inactive),0.939,-0.156,-0.445,-0.087 (inactive),0.208 (inactive),0.751 (inactive),3.62,-0.765 (inactive),0.491,-0.17,-0.122,0.212
CCCCCCc1nc(-c2ccc(-c3ccc(Cl)c(Cl)c3)o2)c(C)c2c1[Si](C(C)C)(C(C)C)OC2,-0.495,-0.866,-0.144,-0.475,-0.363,0.0643,-0.416,0.333 (inactive),-0.0878,0.0505,0.337,-0.972 (inactive),-3.62 (inactive),0.0962 (inactive),0.703,-0.0336 (inactive),-0.259,-0.123,-0.243,-0.233
O=C(NCCN1CCOCC1)[C@@H]1c2ccccc2C(=O)N(Cc2cc(C(F)(F)F)cc(C(F)(F)F)c2)[C@H]1c1ccc(CO)cc1,0.284,0.183,-0.116,-0.214,-1.28,1.27,1.25,0.0006 (inactive),0.0794,-0.0994,1.56,0.764 (inactive),-0.091 (inactive),0.0371 (inactive),2.37,0.339 (inactive),-0.0856,-0.901,-0.578,-0.0744
[N-]=[N+]=NCc1ccccc1C[C@@]1(C(=O)NCC(O)CO)N=C(c2ccc(OCCCO)cc2)O[C@@H]1c1ccccc1 (stereo not given in full),1.03,0.0102,-0.0459,0.206,0.111,0.768,0.952,-1.26 (inactive),-0.12,-0.132,0.303,-0.213 (inactive),-0.272 (inactive),-0.37 (inactive),3.21,0.627 (inactive),0.202,-0.962,-1.12,0.0061
CN(C)CCCCNC(=O)[C@@H]1C[C@@H]2C(=O)N[C@@H](CCCCN)C(=O)N2[C@@H]1c1ccc(O)cc1,0.597,0.034,-0.145,-0.146,0.471,0.707,1.13,-0.778 (inactive),0.214,0.151,1.3,0.184 (inactive),1.17 (inactive),3.58 (inactive),1.12,0.813 (inactive),0.0864,0.855,0.159,0.0552
C=CCNC(=O)[C@H]1[C@@H]2C(=O)O[C@@H](c3ccccc3)[C@@H](c3ccccc3)N2[C@@H](c2ccc(O)cc2)[C@]12C(=O)Nc1ccc(C#CCCO)cc12,-0.107,-1.51,-0.122,-0.0819,-0.697,1.01,0.732,-3.71 (inactive),0.33,-0.0994,0.586,1.35 (inactive),1.84 (inactive),1.13 (inactive),1.97,0.515 (inactive),-0.0915,-0.325,-0.356,-0.201

# — PubChem BioAssay
